A selection: hits, their analogues and other compounds. The true share with any hit is near 1.3%.
PKA-R2B activ: activators of human PKA-R2B complex | P22694+P31323 | PKA-R2B holoenzyme dissociation, Cy5-IP20 fluorescence polarization; R2B truncated from residue 108, S112A mutant; 0% DMSO only, 100% 113 µM cGMP | activation, % at 11.4 µM | 340,000 compounds, 0.079% hits | AID 504700;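 active means activation above a cutoff set at the mean over all compounds plus 3 SD, cut at about 18% in these data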;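 further: higher means more holoenzyme dissociation and a rise in polarization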
PKA-R1A act: activates the PKA-R1A holoenzyme complex | P00514+P68181 | PKA-R1A dissociation, Cy5-IP20 fluorescence polarization; scaled: DMSO 0%, 113 µM cGMP 100% | activation, % at 11.4 µM | 340,000 compounds, 0.083% hits;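 active means percent activation above the mean of all tested compounds plus 3 SD, cut at about 19% in these data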;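 further: higher means more PKAc released from R1A so a rise in polarization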
IDE inh: inhibits human insulin-degrading enzyme in HEK cells | P14735 | FAbetaB cleavage, fluorescence polarization | inhibition, % at 5.59 µM | 320,000 compounds, 0.41% hits | AID 434962;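 active means percent inhibition above the average of all tested compounds plus 3 SD, set per screening campaign, cut at about 16% in these data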;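 further: IDE supplied by intact live HEK cells; FP after avidin binding of uncleaved biotin substrate so inhibition keeps polarization high; 0% = DMSO wells and 100% = 60 µM reference IDE inhibitor Ii1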
Rin1-Abl PPI inh: human Rin1-Abl interaction inhibition; P00519+Q13671; 360,000 compounds, 0.4% hits; TR-FRET Rin1/Abl binding, biochemical; inhibition, % at 7.35 µM; in the data active means inhibition above about 5%, passing the limit was not always enough
IDE cell activ: IDE (human) activation, cell-based; P14735; 340,000 compounds, 0.073% hits; activation, % at 5.96 µM; HEK cells, FAbeta-B cleavage, fluorescence polarization; 0% vehicle, 100% cell-free pure enzyme wells; AID 493087;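 active means activation above the mean of all tested compounds plus 3 SD, set per screening campaign, cut at about 17% in these data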
eLon inh: E. coli protease La inhibition; P0A9M0; purified E. coli Lon protease, fluorescence polarization; inhibition, % at 7.94 µM; 360,000 compounds, 0.42% hits; in the data active means inhibition above about 13%, passing the limit was not always enough;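 further: 0% = enzyme with probe and DMSO and 100% = no enzyme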
Target sequence (P0A9M0 whole entry, looked up): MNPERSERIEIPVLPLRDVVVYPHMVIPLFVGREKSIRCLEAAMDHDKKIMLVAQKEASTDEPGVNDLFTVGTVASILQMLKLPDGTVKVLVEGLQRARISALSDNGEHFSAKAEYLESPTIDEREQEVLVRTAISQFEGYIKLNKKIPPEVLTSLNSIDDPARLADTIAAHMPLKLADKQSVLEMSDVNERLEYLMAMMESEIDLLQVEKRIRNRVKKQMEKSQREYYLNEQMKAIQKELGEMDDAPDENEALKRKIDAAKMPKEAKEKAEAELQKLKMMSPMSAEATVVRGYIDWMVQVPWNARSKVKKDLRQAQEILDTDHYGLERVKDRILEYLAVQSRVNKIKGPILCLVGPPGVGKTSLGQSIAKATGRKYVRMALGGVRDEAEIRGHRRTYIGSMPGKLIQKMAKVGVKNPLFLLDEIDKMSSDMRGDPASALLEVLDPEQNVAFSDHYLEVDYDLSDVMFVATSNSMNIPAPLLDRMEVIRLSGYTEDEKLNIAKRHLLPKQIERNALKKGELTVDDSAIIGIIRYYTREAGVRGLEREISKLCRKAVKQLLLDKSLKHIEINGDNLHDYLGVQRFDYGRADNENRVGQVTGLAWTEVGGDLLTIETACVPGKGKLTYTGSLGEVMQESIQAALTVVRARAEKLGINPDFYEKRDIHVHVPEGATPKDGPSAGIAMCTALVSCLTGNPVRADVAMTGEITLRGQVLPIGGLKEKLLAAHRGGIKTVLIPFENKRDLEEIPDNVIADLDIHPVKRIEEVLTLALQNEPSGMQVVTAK
An asterisk follows results filed as active.

Results for CCC(C)OC(=O)C1=C(C)NC2=C(C(=O)C(C(=O)OC)C(C)C2)C1c1ccc(N(C)C)cc1 (stereo unspecified) ?
PKA-R2B activ: -4.6; PKA-R1A act: -1.6; IDE inh: 0.0; Rin1-Abl PPI inh: 0.6; IDE cell activ: 17.4*; eLon inh: -2.0

How did O=c1[nH][nH]c2c(N=Cc3ccccc3O)ccc(F)c12 do in these assays?
PKA-R2B activ: 5.8; PKA-R1A act: 1.3; Rin1-Abl PPI inh: 16.6*; IDE cell activ: 2.1; eLon inh: 25.2*

How did CC1CCCN(S(=O)(=O)c2ccc(C(=O)Nc3nnc(C4=COCCO4)o3)cc2)C1 (stereo unspecified) do in these assays?
PKA-R2B activ: 2.6; PKA-R1A act: 1.6; IDE inh: 8.7; Rin1-Abl PPI inh: -4.6; IDE cell activ: -0.3; eLon inh: 4.1

Results for CCn1ccnc1CN(C)C(=O)CC1C(=O)NCCN1Cc1c(F)cccc1Cl (stereo unspecified) ?
PKA-R2B activ: -13.5; PKA-R1A act: -6.1; IDE inh: 1.7; Rin1-Abl PPI inh: 0.4; IDE cell activ: 0.0; eLon inh: 5.5

Results for N#Cc1c(NC(=S)NC(=O)c2ccccc2)sc2c1CCN(CCc1ccccc1)C2 ?
IDE inh: 73.7*

Results for CCOC(=O)c1c(C)nsc1NCc1ccccc1 ?
PKA-R2B activ: 2.2; PKA-R1A act: 4.7; IDE inh: 3.5; Rin1-Abl PPI inh: -0.4; IDE cell activ: 0.5; eLon inh: 2.7

What do the screens show for `NC(=S)N=Nc1c(O)[nH]c2ccc(F)cc12`?
PKA-R2B activ: -2.2; PKA-R1A act: 4.7; IDE inh: -6.7; Rin1-Abl PPI inh: -6.4; IDE cell activ: 0.8; eLon inh: 0.1

Results for O=C(O)c1ccccc1N=Nc1ccc(O)cc1 ?
PKA-R2B activ: 2.8; PKA-R1A act: 1.1; IDE inh: -13.6; Rin1-Abl PPI inh: -2.6; IDE cell activ: 19.8*; eLon inh: 7.3

Results for Cn1c(N)c(C(=O)CSc2nc(N)cc(=O)[nH]2)c(=O)n(C)c1=O ?
PKA-R2B activ: 5.0; PKA-R1A act: -5.2; IDE inh: 2.6; Rin1-Abl PPI inh: 1.5; IDE cell activ: -6.1; eLon inh: -0.4

Results for CC12CCC(=O)N1C(C(=O)N1CCN(S(=O)(=O)c3ccccc3F)CC1)CS2 (stereo unspecified) ?
PKA-R2B activ: 11.4; PKA-R1A act: -5.4; IDE inh: 0.3; Rin1-Abl PPI inh: -4.8; IDE cell activ: -3.8; eLon inh: -8.2

What do the screens show for `COc1ccc(C(=O)NCc2ccc3c(c2)cc(C)n3C)cc1`?
PKA-R2B activ: 9.0; PKA-R1A act: -7.3; IDE inh: -0.1; Rin1-Abl PPI inh: -10.2; IDE cell activ: 3.8; eLon inh: 15.3*

What do the screens show for `Nc1c(C(=O)CSc2nc3ccccc3o2)c(=O)[nH]c(=O)n1C1CC1`?
PKA-R2B activ: -2.6; PKA-R1A act: 0.4; IDE inh: 3.1; Rin1-Abl PPI inh: 1.0; IDE cell activ: 26.9*; eLon inh: 10.3

How did Cc1c(C(=O)Nc2ccc(OC(F)(F)F)cc2)sc2nc3n(c(=O)c12)CCC3 do in these assays?
PKA-R2B activ: 11.9; PKA-R1A act: -4.0; IDE inh: -3.3; Rin1-Abl PPI inh: 4.1; IDE cell activ: -1.5; eLon inh: -2.2

What do the screens show for `CCCC(=O)NC(=S)Nc1ccccc1F`?
PKA-R2B activ: 8.1; PKA-R1A act: -0.5; IDE inh: -7.2; Rin1-Abl PPI inh: 6.3*; IDE cell activ: 3.5; eLon inh: -12.2

What do the screens show for `CCOc1ccc(C(=O)CC(C(=O)O)N2CCCCC2)cc1` (stereo unspecified)?
PKA-R2B activ: 18.5*; PKA-R1A act: -4.6; IDE inh: 2.1; Rin1-Abl PPI inh: -1.6; IDE cell activ: 1.0; eLon inh: 7.2

Results for COC(=O)C1=C(C)N(Cc2ccccc2)C(=NCc2cccc(C(F)(F)F)c2)N[C@H]1c1cccc(F)c1 ?
PKA-R2B activ: -8.3; PKA-R1A act: -8.7; IDE inh: -2.0; Rin1-Abl PPI inh: 3.9; IDE cell activ: 24.1*; eLon inh: 8.4

How did CC1(c2nnc(Cc3ccccc3)o2)CC(c2c(Cl)cccc2Cl)=NO1 (stereo unspecified) do in these assays?
PKA-R2B activ: -3.5; PKA-R1A act: -11.2; IDE inh: 5.9; Rin1-Abl PPI inh: 3.0; IDE cell activ: 39.4*; eLon inh: -3.7

Results for Nc1cccc2c(=O)[nH][nH]c(=O)c12 ?
PKA-R2B activ: inactive; PKA-R1A act: inactive; Rin1-Abl PPI inh: 0.8; IDE cell activ: 2.8; eLon inh: -5.7

What do the screens show for `COc1ccc(N=C2NC(=O)S/C2=C\c2ccc(N(C)C)cc2)cc1`?
PKA-R2B activ: -6.5; PKA-R1A act: -4.7; IDE inh: 30.2*; Rin1-Abl PPI inh: -3.6; IDE cell activ: -25.5; eLon inh: -87.6

Results for S=C1NC(c2cccs2)=CC(c2ccc(Br)cc2)N1 (stereo unspecified) ?
PKA-R2B activ: -13.3; PKA-R1A act: -6.8; IDE inh: 16.6*; Rin1-Abl PPI inh: -3.3; IDE cell activ: -4.5; eLon inh: -17.3

Results for O=C(CNC(=O)c1ccccc1)NCC(=O)OCC(=O)c1ccc([N+](=O)[O-])cc1 ?
PKA-R2B activ: -3.2; PKA-R1A act: -10.2; IDE inh: 3.9; Rin1-Abl PPI inh: 3.6; IDE cell activ: -4.9; eLon inh: 0.3

What do the screens show for `S=C1NC(c2ccccc2)=CC(c2ccccc2)N1` (stereo unspecified)?
IDE inh: 5.2; Rin1-Abl PPI inh: 4.0; eLon inh: -4.9

What do the screens show for `COc1cc(C2C(C#N)=C(N)OC3=C2C(=O)CCC3)c([N+](=O)[O-])cc1OC` (stereo unspecified)?
PKA-R2B activ: 2.2; PKA-R1A act: -6.9; IDE inh: -2.0; Rin1-Abl PPI inh: -1.5; IDE cell activ: 1.8; eLon inh: 49.8*

Results for CCC1CCCCN1S(=O)(=O)c1ccc(S(=O)(=O)N2CCN(S(=O)(=O)CC)CC2)cc1 (stereo unspecified) ?
PKA-R2B activ: -10.8; PKA-R1A act: -2.3; IDE inh: 5.6; Rin1-Abl PPI inh: 1.9; IDE cell activ: 17.7*; eLon inh: -0.3

What do the screens show for `CCCN(CC1CC1)c1nc(N)c2c(N)nc(OC)cc2c1C#N`?
PKA-R2B activ: -2.3; PKA-R1A act: 2.4; IDE inh: 5.5; Rin1-Abl PPI inh: 2.4; IDE cell activ: -6.1; eLon inh: -8.5

How did CC(Sc1nnc2ccccn12)C(=O)Nc1ccc(N2CCOCC2)cc1 (stereo unspecified) do in these assays?
PKA-R2B activ: 0.9; PKA-R1A act: -0.7; IDE inh: 8.6; Rin1-Abl PPI inh: 2.4; IDE cell activ: 4.9; eLon inh: -1.7

Results for Cc1cc2cc(CNC(=O)c3ccc4c(c3)OCO4)ccc2n1C ?
PKA-R2B activ: -1.6; PKA-R1A act: 3.2; IDE inh: 5.8; Rin1-Abl PPI inh: -14.6; IDE cell activ: 0.4; eLon inh: 25.0*

Screens (PubChem)
